# Assays:
# Assay in all cases: DAPPL (digital affinity profiling via proximity ligation, sequencing); 10 mM Tris-HCl pH 7.5, 50 mM NaCl, 1 mM DTT, 4% glycerol, room temperature, 30 min; GST-TFs on glutathione beads, 16-mer random dsDNA library, 0.1% formaldehyde crosslink after washing; high values mean tight binding
# FEV = molecular target: T1, FEV (Homo sapiens, UniProt Q99581 1-238); conditions: protein: recombinant; tags: N-terminal GST; dsDNA, one strand shown
# T1 sequence: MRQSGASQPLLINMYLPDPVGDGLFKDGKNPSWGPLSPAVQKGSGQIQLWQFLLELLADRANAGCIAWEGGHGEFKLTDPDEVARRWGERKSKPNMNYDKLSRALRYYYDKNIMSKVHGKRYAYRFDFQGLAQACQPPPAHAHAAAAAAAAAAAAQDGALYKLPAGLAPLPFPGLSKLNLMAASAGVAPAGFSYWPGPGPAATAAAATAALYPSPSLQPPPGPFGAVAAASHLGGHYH
# Outline: (§1)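 Human transcription factors were made in yeast as GST fusions, captured on glutathione beads and barcoded with DNA. With a tag-only sample included, the pool was incubated with 200 nmole of a random double-stranded 16-mer DNA library in Tris/NaCl/DTT/glycerol buffer at room temperature for 30 min, then crosslinked with 0.1% formaldehyde after washing, ligated by proximity, amplified and sequenced. For binding signal, each hexamer's read frequency for a factor is divided by its frequency for the tag-only sample.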
# ETV5 = ETV5 (Homo sapiens, UniProt P41161 1-510); conditions: protein: recombinant; tags: N-terminal GST; dsDNA, one strand shown
# Outline: as §1
# HSF1 = HSF1 (Homo sapiens, UniProt Q00613 1-529); conditions: protein: recombinant; tags: N-terminal GST; chain copies: 3; dsDNA, one strand shown
# Outline: as §1
# SPIC = molecular target: T2, SPIC (Homo sapiens, UniProt Q8N5J4 1-248); conditions: protein: recombinant; tags: N-terminal GST; dsDNA, one strand shown
# T2 sequence: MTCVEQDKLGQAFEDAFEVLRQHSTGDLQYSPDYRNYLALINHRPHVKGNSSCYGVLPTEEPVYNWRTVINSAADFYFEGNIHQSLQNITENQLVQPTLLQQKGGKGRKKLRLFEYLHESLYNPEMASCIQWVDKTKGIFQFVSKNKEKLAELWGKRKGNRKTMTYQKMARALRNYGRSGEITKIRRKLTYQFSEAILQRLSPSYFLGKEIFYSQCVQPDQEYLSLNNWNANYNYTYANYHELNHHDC
# Outline: as §1
# ELF4 = ELF4 (Homo sapiens, UniProt Q99607 1-663); conditions: protein: recombinant; tags: N-terminal GST; dsDNA, one strand shown
# Outline: as §1
# ELK4 = molecular target: T3, ELK4 (Homo sapiens, UniProt P28324-2 1-405); conditions: protein: recombinant; tags: N-terminal GST; dsDNA, one strand shown
# T3 sequence: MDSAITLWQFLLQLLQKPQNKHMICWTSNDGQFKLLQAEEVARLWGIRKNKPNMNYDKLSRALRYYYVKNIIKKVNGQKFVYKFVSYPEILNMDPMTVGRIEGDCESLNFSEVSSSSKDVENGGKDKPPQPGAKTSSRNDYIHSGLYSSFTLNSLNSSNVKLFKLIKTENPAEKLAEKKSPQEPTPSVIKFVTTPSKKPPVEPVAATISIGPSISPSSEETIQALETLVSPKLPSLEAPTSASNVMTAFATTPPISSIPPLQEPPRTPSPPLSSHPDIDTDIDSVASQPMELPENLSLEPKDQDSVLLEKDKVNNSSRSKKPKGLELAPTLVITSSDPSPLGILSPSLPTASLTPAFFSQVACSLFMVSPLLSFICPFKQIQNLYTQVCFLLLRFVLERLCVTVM
# Outline: as §1
# ETV2 = molecular target: T4, ETV2 (Homo sapiens, UniProt O00321 1-342); conditions: protein: recombinant; tags: N-terminal GST; dsDNA, one strand shown
# T4 sequence: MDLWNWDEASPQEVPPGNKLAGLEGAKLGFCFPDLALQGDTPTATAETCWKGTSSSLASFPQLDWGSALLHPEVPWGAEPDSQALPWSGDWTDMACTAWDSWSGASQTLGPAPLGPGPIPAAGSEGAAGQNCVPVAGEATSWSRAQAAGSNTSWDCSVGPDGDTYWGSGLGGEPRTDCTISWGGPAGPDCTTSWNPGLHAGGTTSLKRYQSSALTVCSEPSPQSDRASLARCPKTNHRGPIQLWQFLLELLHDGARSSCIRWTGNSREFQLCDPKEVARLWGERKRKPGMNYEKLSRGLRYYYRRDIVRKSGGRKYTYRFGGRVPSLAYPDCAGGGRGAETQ
# Outline: as §1
# ELF3 = molecular target: T5, ELF3 (Homo sapiens, UniProt P78545 1-371); conditions: protein: recombinant; tags: N-terminal GST; dsDNA, one strand shown
# T5 sequence: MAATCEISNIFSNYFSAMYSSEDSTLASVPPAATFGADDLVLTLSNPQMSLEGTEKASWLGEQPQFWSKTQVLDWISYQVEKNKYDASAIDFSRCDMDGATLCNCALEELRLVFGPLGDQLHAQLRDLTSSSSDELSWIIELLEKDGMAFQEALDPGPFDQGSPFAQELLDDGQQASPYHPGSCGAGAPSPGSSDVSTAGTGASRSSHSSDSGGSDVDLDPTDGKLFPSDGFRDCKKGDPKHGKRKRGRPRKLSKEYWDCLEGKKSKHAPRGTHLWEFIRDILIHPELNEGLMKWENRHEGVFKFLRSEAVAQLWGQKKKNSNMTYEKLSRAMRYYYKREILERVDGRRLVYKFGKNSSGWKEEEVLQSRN
# Outline: as §1
# CRX = CRX (Homo sapiens, UniProt O43186 1-299); conditions: protein: recombinant; tags: N-terminal GST; dsDNA, one strand shown
# Outline: as §1
# ETV1 = ETV1 (Homo sapiens, UniProt P50549 1-477); conditions: protein: recombinant; tags: N-terminal GST; dsDNA, one strand shown
# Outline: as §1
# Sequence of HSF1 (Q00613 whole entry): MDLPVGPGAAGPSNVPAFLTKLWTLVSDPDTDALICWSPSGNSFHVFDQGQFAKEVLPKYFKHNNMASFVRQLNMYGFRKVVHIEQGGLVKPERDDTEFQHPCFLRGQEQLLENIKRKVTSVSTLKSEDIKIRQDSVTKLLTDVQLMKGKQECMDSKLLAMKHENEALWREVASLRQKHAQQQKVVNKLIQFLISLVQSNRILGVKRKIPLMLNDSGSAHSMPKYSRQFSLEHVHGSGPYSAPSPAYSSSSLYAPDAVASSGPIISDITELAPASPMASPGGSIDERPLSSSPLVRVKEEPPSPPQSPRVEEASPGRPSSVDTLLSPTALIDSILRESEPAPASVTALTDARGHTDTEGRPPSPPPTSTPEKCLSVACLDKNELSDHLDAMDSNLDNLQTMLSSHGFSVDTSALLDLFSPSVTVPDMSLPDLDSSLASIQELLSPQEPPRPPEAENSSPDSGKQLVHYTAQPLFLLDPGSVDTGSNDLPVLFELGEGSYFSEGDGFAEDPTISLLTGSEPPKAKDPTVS
# Sequence of ELF4 (Q99607 whole entry): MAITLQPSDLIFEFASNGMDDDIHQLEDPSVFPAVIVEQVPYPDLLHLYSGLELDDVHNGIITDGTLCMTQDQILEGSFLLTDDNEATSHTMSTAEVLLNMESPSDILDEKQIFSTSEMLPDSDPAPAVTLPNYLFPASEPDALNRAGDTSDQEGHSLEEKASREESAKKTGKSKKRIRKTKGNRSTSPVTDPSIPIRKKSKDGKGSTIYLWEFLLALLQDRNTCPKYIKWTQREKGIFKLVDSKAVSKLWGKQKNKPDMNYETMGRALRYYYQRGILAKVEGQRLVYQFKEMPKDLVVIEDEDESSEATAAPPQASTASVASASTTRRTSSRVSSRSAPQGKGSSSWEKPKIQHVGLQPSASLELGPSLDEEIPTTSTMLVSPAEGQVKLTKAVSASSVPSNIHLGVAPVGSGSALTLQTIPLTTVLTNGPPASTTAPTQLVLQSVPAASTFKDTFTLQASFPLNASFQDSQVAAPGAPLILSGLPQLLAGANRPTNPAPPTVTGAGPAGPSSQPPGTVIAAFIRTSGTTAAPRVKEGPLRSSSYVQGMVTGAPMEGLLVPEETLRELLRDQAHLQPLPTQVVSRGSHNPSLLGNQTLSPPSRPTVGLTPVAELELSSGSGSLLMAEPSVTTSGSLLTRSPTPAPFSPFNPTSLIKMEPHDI
# Sequence of CRX (O43186 whole entry): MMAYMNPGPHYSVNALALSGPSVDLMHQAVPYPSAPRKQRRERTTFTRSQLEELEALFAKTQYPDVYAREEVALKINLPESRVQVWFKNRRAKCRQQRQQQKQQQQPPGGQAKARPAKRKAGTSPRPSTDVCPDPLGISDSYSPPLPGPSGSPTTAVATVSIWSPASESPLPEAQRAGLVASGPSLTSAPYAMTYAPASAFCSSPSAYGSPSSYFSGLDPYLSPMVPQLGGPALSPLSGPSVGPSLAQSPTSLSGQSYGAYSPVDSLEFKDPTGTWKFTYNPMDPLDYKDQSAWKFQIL
# Sequence of ETV5 (P41161 whole entry): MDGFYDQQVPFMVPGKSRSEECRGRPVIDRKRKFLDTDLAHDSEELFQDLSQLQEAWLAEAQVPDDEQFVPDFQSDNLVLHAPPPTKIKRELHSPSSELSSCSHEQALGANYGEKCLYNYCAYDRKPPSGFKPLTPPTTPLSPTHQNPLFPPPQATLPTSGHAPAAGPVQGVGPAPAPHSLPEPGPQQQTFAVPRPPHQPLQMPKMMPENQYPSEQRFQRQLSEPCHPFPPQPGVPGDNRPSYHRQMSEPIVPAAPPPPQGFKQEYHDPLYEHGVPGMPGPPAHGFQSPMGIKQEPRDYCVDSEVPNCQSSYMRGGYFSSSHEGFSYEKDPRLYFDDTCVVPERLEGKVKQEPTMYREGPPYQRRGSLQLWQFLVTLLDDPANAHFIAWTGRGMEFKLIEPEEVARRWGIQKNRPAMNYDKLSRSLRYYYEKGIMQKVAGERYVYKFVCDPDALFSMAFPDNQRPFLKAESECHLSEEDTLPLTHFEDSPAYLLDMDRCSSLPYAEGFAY
# Sequence of ETV1 (P50549 whole entry): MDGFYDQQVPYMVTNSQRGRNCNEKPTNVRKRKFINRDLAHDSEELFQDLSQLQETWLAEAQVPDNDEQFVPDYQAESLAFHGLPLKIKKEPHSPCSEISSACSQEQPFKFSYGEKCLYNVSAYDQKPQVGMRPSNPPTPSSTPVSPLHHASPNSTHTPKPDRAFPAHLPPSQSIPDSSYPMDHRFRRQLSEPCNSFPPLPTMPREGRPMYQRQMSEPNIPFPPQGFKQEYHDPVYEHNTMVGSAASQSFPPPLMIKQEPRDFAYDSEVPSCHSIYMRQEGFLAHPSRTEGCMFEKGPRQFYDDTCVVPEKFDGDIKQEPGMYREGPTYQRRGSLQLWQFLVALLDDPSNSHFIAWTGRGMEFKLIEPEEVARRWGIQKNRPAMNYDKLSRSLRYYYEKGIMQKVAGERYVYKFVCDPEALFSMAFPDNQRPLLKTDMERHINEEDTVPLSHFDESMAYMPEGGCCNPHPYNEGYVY
sequence,measurement,setting,value
TTTTGT,binding signal,FEV,"1.33 fold enrichment (6-mer frequency, TF over GST control)"
same,binding signal,ETV5,"1.31 fold enrichment (6-mer frequency, TF over GST control)"
same,binding signal,HSF1,"1.27 fold enrichment (6-mer frequency, TF over GST control)"
same,binding signal,SPIC,"1.2 fold enrichment (6-mer frequency, TF over GST control)"
same,binding signal,ELF4,"1.41 fold enrichment (6-mer frequency, TF over GST control)"
same,binding signal,ELK4,"1.36 fold enrichment (6-mer frequency, TF over GST control)"
same,binding signal,ETV2,"1.28 fold enrichment (6-mer frequency, TF over GST control)"
same,binding signal,ELF3,"1.43 fold enrichment (6-mer frequency, TF over GST control)"
same,binding signal,CRX,"1.42 fold enrichment (6-mer frequency, TF over GST control)"
same,binding signal,ETV1,"1.32 fold enrichment (6-mer frequency, TF over GST control)"

# Source: publication PMC7862700, “An all-to-all approach to the identification of sequence-specific readers for epigenetic DNA modifications on cytosine”
